From PubChem BioAssay (NCI) come the findings set out here.

SMILES strings stand for the structures. This is part of a sample that, as a whole, favours compounds with a hit. Of some 83,000 tested, about 20% had one in any assay.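 Cell lines were cultured in 96-well plates, exposed to a single compound concentration, and assessed for percent growth 48 hours later.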 A number with no mark means an inactive call. Calls of active or inactive are those of the source.

For this test, the system named is HCC-2998 colon. The test is described as follows: NCI-60 one-dose screen, 48 h (100 = growth as untreated, 0 = no growth, -100 = all killed). As to conditions: 10 µM unless noted. The procedure: Growth inhibition of the HCC-2998 human tumor cell line is measured as a screen for anti-cancer activity. Cells are grown in 96 well plates and exposed to the test compound for 48 hours. Compounds are tested at a single concentration, which is 10^-5 M for most compounds. The reported endpoint is percent growth (GI% or GIPRCNT), where numbers from 0 - 100% represent growth inhibition, and numbers from -100% - 0 represent cell death. For example, a value of 40 represents 60% growth inhibition. A value of 0 means no net growth occurred over the course of the experiment. A value of -40 indicates 40% of cells at the beginning of the experiment died by the end of the experiment. A value of -100 means all cells are dead at the end of the experiment.
NCI-60 Human Tumor Cell Lines Screen was performed using the standard one-dose NCI protocol, which is described in more detail at https://dtp.cancer.gov/discovery_development/nci-60/default.htm.
Compounds with GIPRCNT values below 10 were considered active. Activity score was based on GIPRCNT using the following formula: […]
Score is 0 for GIPRCNT values of 100 or above, 50 for GIPRCNT values of 0, and 100 for GIPRCNT values of -100.
For the molecule `O=C(NNC(=O)c1ccc(NC(=O)c2ccccn2)cc1)Nc1ccc2ccccc2c1`, the growth is 121%.
With `C=C1C(=O)O[C@H]2[C@H]1CC/C(COC(=O)/C=C\C(=O)NCc1ccc(Cn3c(=O)sn(CCCCC)c3=O)cc1)=C\CC[C@@]1(C)O[C@@H]21` the figure was 100%; with `CC1(C)CC2=C3C=C[C@@H]4[C@@]5(C)CCC(=O)C(C)(C)[C@@H]5CC[C@@]4(C)[C@]3(C)CC[C@@]2(C(=O)O)C[C@H]1O`, 35.4%.
With `COc1ccc(/C=C2\COc3ccc(O)cc3C2=O)cc1` the figure was 103%.
For `CN1CCN(C(=O)[C@@]2(C)CC[C@]3(C)CC[C@]4(C)C(=CC[C@@H]5[C@@]6(C)CCC(=O)NC(C)(C)[C@@H]6CC[C@]54C)[C@@H]3C2)CC1` the value was 49%; for `O=C(Cc1ccc(/C=C/C(=O)c2ncc[nH]2)cc1)Nc1cc(C(F)(F)F)cc(C(F)(F)F)c1`, 63%.
Regarding `CCCCC#Cc1c(I)n(C)c(=O)[nH]c1=O`, the growth is -25.6% (active).
For `N[C@H]1CCC[C@@H]1NCCCCN1C(=O)c2cccc3cc([N+](=O)[O-])cc(c23)C1=O` the value was 51.9%; for `O=C(CCl)NNc1nccc(Nc2ccc(S(=O)(=O)Nc3ccncc3)cc2)n1`, 95.3%; for `CCCCCN(CCCCC)CC(O)c1cc(C)c2ccc3cc(C(C)C)ccc3c2c1` (stereo not given), -50.8% (active).
In the case of `O=C1/C(=C/c2ccc(O)c(O)c2)COc2ccc(-c3ccccc3)cc21`, the growth is -23% (active).
With `COc1ccc(/C=C/C(c2cc(OC)c(OC)c(OC)c2)n2cncn2)cc1` (stereo not given) the figure was 84.2%; with `Cn1cc(-c2ccc(-c3cn(C)c4ccc(Cl)cc34)[nH]2)c2cc(Cl)ccc21`, -72.2% (active).
`c1nc2ccc(-c3cc4ccc5[nH]ncc5c4c4c3CCCC4)cc2[nH]1`: the growth is 75.5%.
For `Cc1[nH]c(C2CC(c3ccc(C(F)(F)F)c(F)c3)=NN2c2ccccc2)c(C)c1C(=O)NCC(F)(F)F` (stereo not given) the value was 96.5%.
Turning to `CCOC(=O)c1c(C)nc2c(c1N)CC(=O)N2Cc1ccc(OC)cc1`, the growth was 51.1%.
For `O=S(=O)(NCCNc1nccc(-c2c(-c3ccc(F)c(O)c3)nc3sccn23)n1)c1ccc(F)cc1` the value was 41.8%.
For `CCN1CCN(c2cc(C)nc(N(CCNc3ccnc4cc(Cl)ccc34)Cc3ccc4c(c3)OCO4)n2)CC1` the value was -46% (active).
With `O=C(CCSc1nnc2n(Cc3ccccc3)c(=O)c3c4c(sc3n12)CCCC4)N1CCN(c2ccccc2)CC1` the figure was 96.5%; with `Cc1ccc(CNc2c3ccccc3nc3ccccc23)cc1`, -2.62% (active); with `Nc1nc(NC(=O)Nc2ccc(C(=O)O)cc2)nn1-c1ccc(S(N)(=O)=O)cc1`, 107%.
On to `Cc1ccc(S(=O)(=O)N2CCC(=O)c3ccccc32)cc1`, for which the growth was 83.8%.
With `FC(F)(F)c1ccc(Cn2cc(CSc3nc4ccccc4s3)nn2)cc1` the figure was 104%.
With `C#COc1cccc(Nc2ncnc3cc(NC(=O)[C@@H](C)Cl)ccc23)c1` the figure was 15.2% [6.25 µM]; with `NC(=O)c1cccc([C@@H]2O[C@H](CO)[C@@H](O)[C@H]2O)c1`, 93.9%.
With `C=C1CC[C@@H]2[C@](C)(COC(C)=O)[C@H](OC(C)=O)CC[C@@]2(C)[C@@H]1CC(Nc1ccc(S(=O)(=O)NC(C)=O)cc1)C1=CCOC1=O` (stereo not given in full) the figure was -12.7% (active); with `CNC(=O)c1cc(Oc2cccc3nc(NC(=O)Nc4cc(C(F)(F)F)ccc4Cl)ccc23)ccn1`, 115%; with `Cc1ccnc(Nc2ccc([N+](=O)[O-])c(NCCN3CCOCC3)n2)c1`, 14.4%.
As to `CCN(CC)c1ccc(/C=N/NC(=O)Cc2ccc(Nc3ccnc(C(F)(F)F)c3)cc2)c(O)c1`, the growth was 26.9%.
Consider `O=C(Nc1ncccc1OCc1ccccc1)NC1CCCCCC1`, for which the growth was 105%.
With `CC(=O)/C(=C/c1ccc([N+](=O)[O-])cc1)C(=O)c1ccccc1` the figure was 95.2%; with `CCN1C(=O)N(CC)C2C1NN=c1s/c(=C\c3ccc[nH]3)c(=O)n12` (stereo not given), 33.1%; with `CN(C)CCN1C(=O)c2cccc3c(/C=C/CN4C(=O)c5cccc6cccc(c56)C4=O)ccc(c23)C1=O`, 36.4%.
For `C#CC#CC#CC#CC#CC#CC#CC#CCC1OC[C@H](COC(=O)O[C@@H](C(=O)O[C@H]2C[C@@]3(O)[C@@H](OC(=O)c4ccccc4)[C@@H]4[C@]5(OC(C)=O)CO[C@@H]5C[C@H](O)[C@@]4(C)C(=O)[C@H](OC(C)=O)C(=C2C)C3(C)C)[C@@H](NC(=O)c2ccccc2)c2ccccc2)O1` (stereo not given in full) the value was 10.4%; for `CN1CCN(Cc2ccc(NC(=O)c3cncc(C#Cc4cnc(N)c5ccc(F)cc45)c3)cc2C(F)(F)F)CC1`, 34.8%; for `O=C(Nc1ccc(Cl)cc1)Oc1c(Cl)c(Cl)c(Cl)c(Cl)c1Cl`, 107%.
For `Cc1ccc(S(=O)(=O)Oc2ccc3sc4cccc(NCCN(C)C)c4c(=O)c3c2)cc1` the value was -96.7% (active); for `COC(=O)CCC/C=C\C[C@H]1C=CC(=O)/C1=C/C[C@@H](O)C/C=C\CC(F)(F)F`, -68.7% (active); for `OCCNCCNC(Cc1ccc(Cl)cc1)c1ccccc1` (stereo not given), 91.6%.
For `O=C(CN1CCCCCC1)Nc1nc2ccc(NCc3ccc(Cl)cc3)cc2s1`, the growth was 114%.
